Shiga toxin inh = Shiga toxin inhibition; inhibition, % at 38.7 µM; AID 2315; 290,000 tested, 9.2% active; Vero cells, Shiga toxin protein synthesis inhibition reporter; in the data active = inhibition mostly above about 28%, no sharp cut-off; inactive = mostly below about 43%; note: 0% is about no effect
SARS PLP yeast = blocks SARS-CoV papain-like protease in a yeast assay; S. cerevisiae expressing SARS-CoV PLpro, growth rescue; AID 485353; Potency, µM (highest dose often 32.9 µM), without a hit: at the highest dose activity, positive = growth rescue, hits mostly activators; 330,000 tested, 0.19% active; note: potency is the fitted concentration of half-maximal effect; 0% is about no effect; nearly all actives have a fitted effect of over 55% in size
Tb PYK inh = blocks Trypanosoma brucei pyruvate kinase. AID 624173. Q57TT1. TbPYK enzyme, Kinase-Glo Plus ATP luminescence, 45 min. Potency, µM (series often up to 76.8 µM), inactives show at the highest dose activity, negative = inhibition, actives largely listed as inhibitors. 410,000 tested, 0.12% active; active = well fitted curve in the direction sought with a large enough effect; inconclusive = small, poorly fitted or top-dose-only effect, or another doubt; inactive = no such curve, though single readings can be large; an effect the other way counts as inactive or inconclusive; note: potency is the fitted concentration of half-maximal effect; % is set by controls: 0 for no effect and ±100 for the full control effect; nearly all actives have a fitted effect of over 50% in size
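Assay buffer: 50 mM TEA pH 7.2, 100 mM KCl, 10 mM MgCl2, 0.05% BSA, 0.01% Tween-20. Pyruvate kinase from T. brucei plus substrate met compound, then ADP (130 uM final). Luminescence was read post 45 min RT.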
Cycloheximide cs = counter-screen for Shiga toxin inhibitors: cycloheximide protein synthesis inhibition. cell reporter, cycloheximide protein synthesis inhibition counterscreen. 300,000 tested, 12% active. max response, %; in the data active = max response mostly above about 13%, no sharp cut-off; inactive = mostly below about 14%; note: read at 38.3 µM for the half of the compounds with a filed dose; 0% is about no effect
NS1 function inh = influenza NS1 inhibition; Potency, µM (series often up to 46.1 µM), inactives show top-dose activity, positive = more growth; 270,000 tested, 0.4% active; note: potency is the fitted concentration of half-maximal effect; actives are rising curves; nearly all actives have a fitted effect of over 50% in size
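Compounds were scored for reversing the slow growth caused by influenza A NS1 in S. cerevisiae, measured by optical density at 600 nm. Assay medium contained 2% galactose at pH 6.0; NS1-free yeast of the same strain were the positive control.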
LmPK inhibitor = LmPK (Leishmania mexicana) enzyme inhibition; 290,000 tested, 0.37% active; AID 1721; purified LmPK, Kinase-Glo ATP luminescence, 1 h; Potency, µM (highest dose often 57.5 µM), for inactives: top-dose activity change, negative = inhibition, hits mostly inhibitors; active = well fitted curve in the direction sought with a large enough effect; inconclusive = small, poorly fitted or top-dose-only effect, or another doubt; inactive = no such curve, though single readings can be large; an effect the other way counts as inactive or inconclusive; note: potency is the fitted concentration of half-maximal effect; % is set by controls: 0 for no effect and ±100 for the full control effect
Target sequence (Q27686 whole entry, looked up): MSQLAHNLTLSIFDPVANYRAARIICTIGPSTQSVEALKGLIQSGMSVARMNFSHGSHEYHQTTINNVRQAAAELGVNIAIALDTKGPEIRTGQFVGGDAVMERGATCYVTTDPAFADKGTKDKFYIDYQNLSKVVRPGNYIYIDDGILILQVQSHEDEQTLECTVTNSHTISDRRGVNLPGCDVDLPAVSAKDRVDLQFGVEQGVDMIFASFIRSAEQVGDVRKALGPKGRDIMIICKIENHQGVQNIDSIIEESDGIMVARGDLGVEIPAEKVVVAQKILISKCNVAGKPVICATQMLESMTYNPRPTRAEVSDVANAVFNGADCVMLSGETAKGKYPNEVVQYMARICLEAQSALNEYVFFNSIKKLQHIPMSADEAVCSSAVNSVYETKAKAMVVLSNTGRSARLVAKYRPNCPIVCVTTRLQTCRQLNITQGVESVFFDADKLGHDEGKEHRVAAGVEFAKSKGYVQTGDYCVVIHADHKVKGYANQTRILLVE
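ATP generated from ADP (0.1 mM) and PEP (0.5 mM) by 0.1 nM LmPK over 1 h at room temperature (pH 7.2 imidazole buffer) was detected by coupled luciferase luminescence. Values were normalized to uninhibited and no-enzyme wells.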
Numbers without * were called inactive. The entries come from a sample that favours hits as a whole. Unless noted, calls come from the whole dose curve.

`Cc1onc(-c2ccccc2)c1C(=O)NC(=S)NNC(=O)c1ccc(O)cc1` gave Shiga toxin inh 38, SARS PLP yeast 1%, Tb PYK inh -5%, Cycloheximide cs 7, NS1 function inh inconclusive and LmPK inhibitor 1%.
`C=CCn1c(-c2ccc(OC)cc2)csc1=Nc1c(C)n(C)n(-c2ccccc2)c1=O` gave Shiga toxin inh -22, SARS PLP yeast 1%, Tb PYK inh -5%, Cycloheximide cs -4, NS1 function inh -8% and LmPK inhibitor 5%.
`Cc1cc(N=NC(=O)c2ccccc2)ccc1O` gave Shiga toxin inh 20, SARS PLP yeast -1%, Tb PYK inh -17%, Cycloheximide cs 16, NS1 function inh -1% and LmPK inhibitor -5%.
`O=C1CCCN1CC1CCN(Cc2nc(CC3CC3)no2)CC1` gave Shiga toxin inh 48*, SARS PLP yeast 1%, Tb PYK inh -4%, Cycloheximide cs 11, NS1 function inh 2% and LmPK inhibitor -1%.
For O=C1CC(c2ccccc2)CC(O)=C1C=NC1CCCC1 (centres undefined) the results were Shiga toxin inh -4, SARS PLP yeast 0%, Tb PYK inh 1%, Cycloheximide cs -1, NS1 function inh -4% and LmPK inhibitor -8%.
`CCOC(=O)c1c(C)[nH]c(C(=O)COC(=O)C2CC2C)c1C` (centres undefined) gave Shiga toxin inh 60*, SARS PLP yeast -1%, Tb PYK inh -5%, Cycloheximide cs 47*, NS1 function inh 4% and LmPK inhibitor 1%.
`COc1ccc(NC(=O)CN(C)S(=O)(=O)c2ccc3[nH]c4c(c3c2)CCCC4)cc1Cl` gave Tb PYK inh -4%.
`Fc1ccc(OCc2nc(-c3cccs3)no2)cc1` gave Shiga toxin inh 110*, SARS PLP yeast -1%, Tb PYK inh 0%, Cycloheximide cs 41*, NS1 function inh -5% and LmPK inhibitor -4%.
Fc1ccc(-c2n[nH]c(=S)n2/N=C/c2c[nH]c3ccccc23)cc1 was read as Shiga toxin inh -9, SARS PLP yeast 11%, Tb PYK inh -49%, Cycloheximide cs -2, NS1 function inh -5% and LmPK inhibitor -10%.
COc1ccc(-c2nc3cnc(N4CCN(C)CC4)nc3n(CCC#N)c2=O)cc1 was read as Tb PYK inh -4%.
CCn1c(O)c(/C=C2\C=Nc3ccccc32)sc1=Nc1ccccc1 was read as Shiga toxin inh 98*, SARS PLP yeast 6%, Tb PYK inh -2%, Cycloheximide cs 27*, NS1 function inh -2% and LmPK inhibitor 1%.
Screening Cc1ccc(C(=O)NC2CCCCCCC2)c(Cl)c1 returned SARS PLP yeast 1%, Tb PYK inh -3%, Cycloheximide cs 16*, NS1 function inh 4% and LmPK inhibitor 0%.
Screening Nc1ccc2c(c1)COc1ccccc1O2 returned Shiga toxin inh 88*, SARS PLP yeast -7%, Tb PYK inh -11%, Cycloheximide cs 16*, NS1 function inh -39% and LmPK inhibitor -3%.
`COc1cccc(C(=O)NNC2OC(CO)C(O)C2O)c1` (centres undefined) gave Shiga toxin inh 69*, SARS PLP yeast 0%, Tb PYK inh 2%, Cycloheximide cs 31* and LmPK inhibitor 0%.
c1ccc(N=C2SCCCS2)cc1 was read as Tb PYK inh -4%.
For O=[N+]([O-])c1ccc(/C=C/c2nc3ccc([N+](=O)[O-])cc3[nH]2)cc1 the results were Shiga toxin inh 91*, SARS PLP yeast 21%, Tb PYK inh 2%, Cycloheximide cs 33*, NS1 function inh 16% and LmPK inhibitor 1%.
`Cc1ccc(SCCN2CCC(C(C)(C)C)CCC2=O)cc1` (centres undefined) gave Shiga toxin inh 42*, SARS PLP yeast 15%, Tb PYK inh 2%, Cycloheximide cs 25*, NS1 function inh -65% and LmPK inhibitor 12%.
Screening O=S(=O)(c1ccc(-c2csc(=Nc3ccc(F)cc3)n2CCCCCCO)cc1)N1CCCC1 returned Tb PYK inh -5%.
For COc1cccc(NCc2cc(=O)oc3cc(-c4ccccc4)c(O)cc23)c1 the results were Shiga toxin inh 62*, SARS PLP yeast 18%, Tb PYK inh -5%, Cycloheximide cs 27*, NS1 function inh 3% and LmPK inhibitor -3%.
Screening CC(NC(=O)c1cc(-c2cccs2)on1)c1ccccc1 (centres undefined) returned Shiga toxin inh 5, SARS PLP yeast 11%, Tb PYK inh -2%, Cycloheximide cs 10, NS1 function inh 4% and LmPK inhibitor 2%.
For CCOC(=O)CNC(=O)Nc1cc(C(=O)NCc2ccc(C(C)C)cc2)ccc1N1CCCC1 the results were Tb PYK inh -3%.
Cc1cc(C)cc(C(O)c2ncc(-c3ccc(Cl)cc3)[nH]2)c1 (centres undefined) was read as Tb PYK inh -3%.
`O=c1sc(Nc2ccccc2)nc2ccccc12` gave Shiga toxin inh -15, SARS PLP yeast 6%, Tb PYK inh 2%, Cycloheximide cs -2, NS1 function inh 2% and LmPK inhibitor 4%.
CC(C)n1nnc2cc(C(=O)O)ccc21 was read as Shiga toxin inh -4 and Cycloheximide cs 11.
For COc1ccc(OC)c2sc(N3CCc4ccccc4C3)nc12 the results were Shiga toxin inh 51, SARS PLP yeast -10%, Tb PYK inh 0%, Cycloheximide cs 18 and LmPK inhibitor 2%.
`CCn1ccnc1CN(C)C(=O)c1ccc(OC2CCN(CCc3ccccc3)CC2)cc1` gave Shiga toxin inh -8, SARS PLP yeast -7%, Tb PYK inh 5%, Cycloheximide cs 8, NS1 function inh inconclusive and LmPK inhibitor -1%.
Screening Cc1ccc(-n2c(C)cc(C(=O)Cn3nc(C(=O)O)c4ccccc4c3=O)c2C)cc1 returned Shiga toxin inh 42*, SARS PLP yeast -13%, Tb PYK inh -1%, Cycloheximide cs 19*, NS1 function inh 9% and LmPK inhibitor 4%.
For CC(=O)c1sc2nsc(SCCN3CCOCC3)c2c1N the results were Shiga toxin inh 28*, SARS PLP yeast 1%, Tb PYK inh -27%, Cycloheximide cs 22, NS1 function inh 6% and LmPK inhibitor 23%.
CC(=O)Cc1nsc(NC(=O)c2ccc(-c3ccccc3Cl)o2)n1 was read as Shiga toxin inh 12, SARS PLP yeast -11%, Tb PYK inh 1%, Cycloheximide cs 37, NS1 function inh -71% and LmPK inhibitor -14%.
CCOC(=O)C1(Cc2cccc(Cl)c2)CCCN(C(=O)CCN2CCCC2=O)C1 (centres undefined) was read as Shiga toxin inh 31, SARS PLP yeast inconclusive, Cycloheximide cs 25*, NS1 function inh 0% and LmPK inhibitor -10%.
Screening C/C(=N\NC(=O)c1cc(C)[nH]n1)c1ccc(-c2ccccc2)cc1 returned Shiga toxin inh 55*, SARS PLP yeast 0%, Tb PYK inh -8%, Cycloheximide cs 9, NS1 function inh -9% and LmPK inhibitor 4%.
Screening C[C@H](NC(=O)Cc1cc(F)cc(F)c1)C(=O)N[C@@H](C(=O)OC(C)(C)C)c1ccccc1 returned Shiga toxin inh -35 and Cycloheximide cs -6.

Bioassay records (PubChem BioAssay)
